Among the test systems are 786-0 renal; MALME-3M melanoma; UACC-257 melanoma; SK-MEL-2 melanoma; EKVX NSCLC; SN12C renal; TK-10 renal; ACHN renal; CAKI-1 renal; A498 renal; RPMI-8226 leukemia; OVCAR-8 ovarian; OVCAR-4 ovarian; SK-OV-3 ovarian; IGROV1 ovarian; OVCAR-3 ovarian; BT-549 breast; MDA-MB-435 melanoma; HCT-116 colon; HCC-2998 colon.
Holding throughout (experiment): NCI-60 one-dose screen, 48 h (100 = growth as untreated, 0 = no growth, -100 = all killed)
Holding throughout (conditions): 10 µM

The panel holds about 83,000 compounds, 20% with a hit somewhere; the sample as a whole holds those more often.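 Note: values are percent growth. 100 is the growth of untreated cells, values between 100 and 0 indicate rising inhibition; between -100 and 0 indicates cell death.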 The source made the active and inactive calls. The calls were made as follows: active = growth percent below 10; inactive = the rest.

This is an account of results in PubChem BioAssay (NCI).

`O=C(/C=C/c1ccco1)c1nc2ccccc2n1Cc1ccc(Br)cc1`: the growth in the test on 786-0 renal is 23% (inactive); in the test with MALME-3M melanoma it was 44.2% (inactive); in the test with UACC-257 melanoma, 36.9% (inactive); in the test with SK-MEL-2 melanoma, 46.2% (inactive); in the test with EKVX NSCLC, 17.8% (inactive); in the test with SN12C renal it was 43.4% (inactive). Further, the growth in the test with TK-10 renal was 77.1% (inactive); with ACHN renal it was 48.7% (inactive); in the test on CAKI-1 renal, 47.5% (inactive); in the test on A498 renal it was 105% (inactive); in the test on RPMI-8226 leukemia it was -5.78% (active); in the test on OVCAR-8 ovarian, 46.7% (inactive). For the same compound, the growth with OVCAR-4 ovarian was 46.5% (inactive); with SK-OV-3 ovarian, 103% (inactive); in the test on IGROV1 ovarian, 31.6% (inactive); in the test with OVCAR-3 ovarian it was 22% (inactive); in the test with BT-549 breast it was 6.02% (active); in the test with MDA-MB-435 melanoma, 15.2% (inactive). The growth is 8.16% (active) in the test with HCT-116 colon and 12.7% (inactive) in the test with HCC-2998 colon.

With `O=C(/C=C/c1ccccc1)c1nc2ccccc2n1Cc1ccc(Br)cc1`, the growth was -89.8% (active) in the test on 786-0 renal; -64.7% (active) in the test with MALME-3M melanoma; -51.1% (active) in the test on UACC-257 melanoma; -51.1% (active) in the test on SK-MEL-2 melanoma; -89.2% (active) in the test with EKVX NSCLC; -58.7% (active) in the test on SN12C renal. Also, the growth is -47.9% (active) in the test on TK-10 renal; -74.5% (active) in the test with ACHN renal; -19.2% (active) in the test on CAKI-1 renal; 51% (inactive) in the test with A498 renal; -23.1% (active) in the test with RPMI-8226 leukemia; -18.5% (active) in the test on OVCAR-8 ovarian. In addition, the growth is 27% (inactive) in the test on OVCAR-4 ovarian; 28.7% (inactive) with SK-OV-3 ovarian; -57.8% (active) in the test with IGROV1 ovarian; -72.5% (active) with OVCAR-3 ovarian; -69.8% (active) in the test with BT-549 breast; -27.9% (active) in the test on MDA-MB-435 melanoma. For the same compound, the growth is -88.1% (active) in the test on HCT-116 colon and -97.3% (active) in the test with HCC-2998 colon.

On to `COC(=O)CCn1c(-c2ccc(-n3cc(-c4ccc(O[C@H]5O[C@@H]6OC7(C)CC[C@H]8[C@H](C)CC[C@@H]([C@H]5C)[C@@]68OO7)cc4)nn3)cc2)nc2ccccc21`, for which the growth is 32.3% (inactive) in the test with 786-0 renal; 0.0576% (active) with MALME-3M melanoma; 27.9% (inactive) in the test with UACC-257 melanoma; -6.2% (active) with SK-MEL-2 melanoma; 23.5% (inactive) in the test with EKVX NSCLC; 16.3% (inactive) in the test with SN12C renal. For the same compound, the growth in the test with TK-10 renal is 30.4% (inactive); in the test with ACHN renal it was 8.18% (active); in the test on CAKI-1 renal it was 13.7% (inactive); in the test with A498 renal, 74.4% (inactive); in the test on RPMI-8226 leukemia, 20.3% (inactive); with OVCAR-8 ovarian, 9.58% (active). Further, the growth with OVCAR-4 ovarian is 34.2% (inactive); with SK-OV-3 ovarian, 33.1% (inactive); in the test on IGROV1 ovarian it was 21.7% (inactive); in the test with OVCAR-3 ovarian it was 20.4% (inactive); in the test with BT-549 breast it was -7.77% (active); with MDA-MB-435 melanoma, 24.5% (inactive). The results for the growth in the test with HCT-116 colon and in the test with HCC-2998 colon were 11.6% (inactive) and 38.5% (inactive), respectively.

With `CN(C)CCc1cn(C2CCC2)c2cccc(O)c12`, the growth with 786-0 renal is 50% (inactive); in the test with MALME-3M melanoma, 46.5% (inactive); in the test on UACC-257 melanoma, 41.8% (inactive); with SK-MEL-2 melanoma, 99.4% (inactive); with EKVX NSCLC, 94.9% (inactive); in the test on SN12C renal, 68% (inactive). Besides, the growth was 103% (inactive) in the test with TK-10 renal; 84.6% (inactive) in the test on ACHN renal; 42.3% (inactive) with CAKI-1 renal; 95% (inactive) in the test on A498 renal; 24.4% (inactive) in the test on RPMI-8226 leukemia; 96.6% (inactive) with OVCAR-8 ovarian. The growth is 86.6% (inactive) with OVCAR-4 ovarian; 92.9% (inactive) in the test on SK-OV-3 ovarian; 84.2% (inactive) in the test on IGROV1 ovarian; 93.6% (inactive) in the test on OVCAR-3 ovarian; 68.1% (inactive) with BT-549 breast; 45.9% (inactive) in the test with MDA-MB-435 melanoma. In addition, the growth in the test on HCT-116 colon is 31.6% (inactive); in the test on HCC-2998 colon it was -46.1% (active).

Turning to `CC12OOC(C)(OO1)C2CCC(=O)OCCNc1ccnc2cc(Cl)ccc12` (stereo not given), the growth in the test on 786-0 renal was -29.3% (active); in the test with MALME-3M melanoma it was -73% (active); in the test with UACC-257 melanoma, 82.1% (inactive); in the test with SK-MEL-2 melanoma, 107% (inactive); with EKVX NSCLC it was -60.6% (active); in the test with SN12C renal it was 84.3% (inactive). The growth was 66.3% (inactive) in the test on TK-10 renal; -93.8% (active) with ACHN renal; -79.4% (active) with CAKI-1 renal; 109% (inactive) in the test with A498 renal; 8.42% (active) with RPMI-8226 leukemia; 68% (inactive) in the test on OVCAR-8 ovarian. The growth was -39.8% (active) in the test on OVCAR-4 ovarian; 95.9% (inactive) with SK-OV-3 ovarian; 39.7% (inactive) with IGROV1 ovarian; -65.9% (active) in the test on OVCAR-3 ovarian; 93.1% (inactive) in the test on BT-549 breast; 31.3% (inactive) in the test on MDA-MB-435 melanoma. The growth in the test with HCT-116 colon was 0.954% (active); in the test with HCC-2998 colon, 88.5% (inactive).

`COC(=O)C[C@](O)(CCC(C)C)C(=O)O[C@H]1C(OC)=C[C@@]23CCCN2CCc2cc4c(cc2[C@@H]13)OCO4`: the growth with 786-0 renal is -16.1% (active); in the test on MALME-3M melanoma, -45.1% (active); in the test on UACC-257 melanoma, -30.9% (active); with SK-MEL-2 melanoma, -46.4% (active); with EKVX NSCLC, -16.2% (active); in the test on SN12C renal, -14.9% (active). Moreover, the growth in the test with TK-10 renal is -16.4% (active); with ACHN renal it was -23.3% (active); in the test with CAKI-1 renal, -28.4% (active); with A498 renal, -19% (active); in the test with RPMI-8226 leukemia, -19.5% (active); with OVCAR-8 ovarian it was -38.8% (active). Moreover, the growth with OVCAR-4 ovarian is -22.7% (active); in the test with SK-OV-3 ovarian it was -8.41% (active); in the test with IGROV1 ovarian it was -19.3% (active); with OVCAR-3 ovarian it was -36.9% (active); with BT-549 breast it was -33.7% (active); in the test with MDA-MB-435 melanoma it was -32.6% (active). Besides, the growth is -20.4% (active) in the test on HCT-116 colon and -62.4% (active) in the test with HCC-2998 colon.

Take `CC(=O)Oc1ccccc1C(=O)[Se]C(=NC(C)C)NC(C)C`: the growth with 786-0 renal was -95.9% (active); with MALME-3M melanoma it was -43.5% (active); in the test on UACC-257 melanoma, -95.1% (active); with SK-MEL-2 melanoma it was -79.4% (active); in the test on EKVX NSCLC, -94% (active); in the test with SN12C renal it was -78.7% (active). In addition, the growth with TK-10 renal is -98.5% (active); in the test on ACHN renal it was -80.8% (active); in the test on CAKI-1 renal it was -98.5% (active); in the test on A498 renal, -24.8% (active); with RPMI-8226 leukemia it was -20% (active); in the test on OVCAR-8 ovarian, -86.3% (active). The growth in the test on OVCAR-4 ovarian was -56% (active); in the test with SK-OV-3 ovarian, -95.6% (active); in the test on IGROV1 ovarian it was -89.8% (active); in the test with OVCAR-3 ovarian, -93.7% (active); in the test on BT-549 breast, -94.7% (active); in the test on MDA-MB-435 melanoma it was -94.1% (active). The growth with HCT-116 colon was -82.4% (active); in the test with HCC-2998 colon, -91% (active).

Regarding `C#CC[Se]C(=O)c1ccc(C(=O)[Se]CC#C)s1`, the growth with 786-0 renal was 82.2% (inactive); with MALME-3M melanoma, 98.1% (inactive); in the test with UACC-257 melanoma it was 90.7% (inactive); in the test on SK-MEL-2 melanoma, 126% (inactive); in the test on EKVX NSCLC, 48.4% (inactive); in the test with SN12C renal it was 85.9% (inactive). Further, the growth with TK-10 renal was 84.8% (inactive); in the test on ACHN renal, 43.6% (inactive); with CAKI-1 renal it was 106% (inactive); with A498 renal it was 101% (inactive); with RPMI-8226 leukemia it was 86% (inactive); in the test on OVCAR-8 ovarian it was 75.6% (inactive). Moreover, the growth in the test with OVCAR-4 ovarian is 103% (inactive); in the test on SK-OV-3 ovarian it was 110% (inactive); with IGROV1 ovarian, 85.5% (inactive); in the test with OVCAR-3 ovarian, 84.5% (inactive); in the test on BT-549 breast, 101% (inactive); in the test with MDA-MB-435 melanoma it was 95.8% (inactive). The growth with HCT-116 colon is 14% (inactive); in the test with HCC-2998 colon it was 94.7% (inactive).
